Source: PubChem BioAssay
CSC inhib – cancer stem cell viability inhibitors, primary screen, luminescence | cancer stem cell-like cells viability | inhibition, % at 7.5 µM | 1.1% of 300,000 active; in the data active means inhibition above about 75%; tested in HMLE shEcad cells
Beta cell apopt – inhibitors of cytokine-induced beta cell apoptosis, primary screen, luminescence | 0.8% of 300,000 active | INS-1E cytokine-induced death, ATP luminescence, 48 h; percent of positive-control rescue, neutral wells zero | protection from apoptosis, % (no concentration beside the values);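 active means Every replicate reaches about 75%, or at least half do and their mean reaches it too, limit read from the data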;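 further: 0% = cytokine-treated negative control wells and 100% = positive control rescue; higher means more ATP so stronger rescue from cytokine killing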
Gli-Sufu antag – Gli-Sufu pathway antagonists, primary screen, luciferase luminescence, Sufu-KO-LIGHT cells, uHTS; Sufu-KO-LIGHT fibroblasts, Gli luciferase reporter luminescence; inhibition, % at 5 µM; 0.74% of 340,000 active;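 active means inhibition above about 55%, limit read from the data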;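 further: 0% = DMSO-treated cells and 100% = wells with medium but no cells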
697 NFkB inh – inhibitors of PMA/ionomycin-induced NF-kB reporter, 697 cells, primary screen, B-cell NF-kB inhibitor project, cell-based, luminescence, uHTS; 697 B-cell NF-kB luciferase reporter, 16 h; inhibition, % at 4 µM; 0.33% of 330,000 active; in the data active means inhibition above about 35%
Mdm2-MdmX inh – inhibitors of human Mdm2-MdmX association, primary screen, cell-based, luminescence, split luciferase, SaOS-2, uHTS | SaOS-2 split-luciferase Mdm2/MdmX complementation | inhibition, % at 8 µM | 3% of 330,000 active | AID 485346, 2010;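 active means inhibition of at least 50% at 8 µM in the primary screen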
Jurkat NFkB inh – inhibitors of induced NF-kB luciferase reporter, primary screen, TCR NF-kB activation inhibitor project, cell-based, luminescence, uHTS; 0.53% of 330,000 active; inhibition, % at 4 µM; Jurkat, PMA/ionomycin-induced NF-kB luciferase reporter; in the data active means inhibition above about 50%
Mdm2 MdmX conf – Mdm2-MdmX complex disruptors, retested hits, confirmation, luminescence, single concentration; shares compounds with Mdm2-MdmX inh; Mdm2-MdmX binding, luminescent assay; inhibition, % at 8 µM; 55% of 10,000 active; AID 489028, 2010; in the data active means inhibition above about 40%
Full FLuc ctr – full-length luciferase signal inhibition, confirmation, counter-screen for Mdm2/MdmX interaction inhibitor project, cell-based, single concentration, SaOS-2. shares compounds with Mdm2-MdmX inh. 77% of 6,200 active. AID 504607, 2011. inhibition, % at 8 µM. SaOS-2 full-length luciferase counterscreen, luminescence;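 active means mean inhibition at 8 µM reaching about 37%, which flags the compound as non-specific, limit read from the data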;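 further: p53-null SaOS-2 cells with luciferase driven by a doxycycline-inducible promoter; compound on cells about two nights before reading with doxycycline added after day one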
Starred values were filed as active, the others as inactive; x = no result shown. Only some compounds are listed: those with a hit (about 4.5% of all), similar ones and a draw of the others.

SMILES	CSC inhib	Beta cell apopt	Gli-Sufu antag	697 NFkB inh	Mdm2-MdmX inh	Jurkat NFkB inh	Mdm2 MdmX conf	Full FLuc ctr
COc1ccc(C(=O)N2CCOC2CNC(=O)C(=O)NCc2ccco2)cc1 (stereo not given)	-9	-6	1	8	-10	10	x	x
O=C(c1ccc(Br)o1)N1CCN(c2ccc3nnc(-c4ccccc4)n3n2)CC1	2	2	27	-98	58*	-17	-4	x
Cc1cccc(OCCN2C(=O)C(=O)c3cc(C)ccc32)c1	61	11	24	2	69*	6	62*	90*
COc1cccc(-c2nn(-c3ccc(C)cc3)cc2C(=O)N2CCc3cc(OC)c(OC)cc3C2)c1	59	3	7	-26	58*	25	67*	86*
CCOC(=O)N1C2c3ccccc3C(c3ccccc32)N1C(=O)OCC	x	x	-4	x	x	x	x	x
Cc1ccc(C2(C)NC(=O)N(CC(=O)Nc3ccccc3C(=O)NC3CCCC3)C2=O)cc1 (stereo not given)	-5	0	1	0	-4	8	x	x
O=C(CCC1CCCCC1)NCc1cccnc1	-11	-14	-3	16	4	2	x	x
O=C1[C@@H](Oc2ccccc2)[C@@H](c2ccccc2)N1c1ccccc1	x	x	-9	20	1	x	x	x
COc1ccc(NC(=O)CN(c2ccccc2F)S(=O)(=O)c2ccc(C)cc2)cc1	-10	-2	2	-8	22	-2	x	x
O=C(Nc1cc(S(=O)(=O)Nc2ccc(Cl)cc2)ccc1N1CCCCC1)c1ccc(F)cc1Cl	77*	9	5	11	67*	2	21	x
CC(=O)NC1=NN(C(C)=O)C(C)(c2cccs2)S1 (stereo not given)	8	-3	-4	26	55*	44	42*	52*
COc1ccc2sc(N(CCCN(C)C)C(=O)c3ccc(S(=O)(=O)N4CCc5ccccc5C4)cc3)nc2c1	91*	x	6	-4	100*	-35	99*	55*
O=C(N/C(=C\c1cccc(Br)c1)C(=O)N1CCCCC1)c1ccco1	-5	-5	-12	23	-6	-10	x	x
COC(=O)Cc1c(C)c2ccc(OCC(=O)N(C)C3CCS(=O)(=O)C3)cc2oc1=O (stereo not given)	11	0	-2	3	0	-1	x	x
CCn1c(=O)cc(SCC(=O)N(C)Cc2ccccc2)c2ccccc21	-7	0	20	16	51*	-6	30	x
Cc1ccccc1-c1ccccc1CN1[C@@H](C(C)C)COCCS1(=O)=O	x	x	7	2	3	x	x	x
CCOc1ccccc1C(=O)N/N=C/c1coc2ccc(Cl)cc2c1=O	-5	1	7	-29	82*	15	85*	22
COc1ccc(C23CC4CC(CC(C(=O)O)(C4)C2)C3)c(F)c1	-12	3	2	-10	-26	-2	x	x
CC1(C#CC[N+]2(C)CCCCC2)CCC2C(O1)c1ccccc1OC2(C)C (stereo not given)	3	-12	-5	-2	1	5	x	x
Cc1cccc(NC(=S)NCCC(c2ccccc2)c2ccccc2)c1	39	10	1	-12	53*	2	7	x
Cc1ccc(Cn2c(O)c(N=O)c3ccccc32)cc1	35	4	-9	-17	23	0	x	x
COC(=O)C1=C(C(=O)OC)[C@@H]2N(Cc3ccccc3)c3ccccc3[C@@]23C[C@@H](C(=O)OC)N(C(=O)c2ccc(Br)cc2)C3=N1	-4	0	0	13	96*	33	86*	53*
CCn1cc(CN2CCC(C(=O)Nc3ccc(Oc4ccccc4)nc3)CC2)cn1	15	2	20	9	-2	7	x	x
COc1ccccc1Nc1nnc(SCC(=O)NC(=O)Nc2ccc3c(c2)OCCO3)s1	-8	-10	10	-4	68*	11	57*	44*
COc1cc(NC(C)=O)ccc1-c1cc2ccccc2oc1=O	12	0	-3	-3	14	11	x	x
SMILES	CSC inhib	Beta cell apopt	Gli-Sufu antag	697 NFkB inh	Mdm2-MdmX inh	Jurkat NFkB inh	Mdm2 MdmX conf	Full FLuc ctr
Cc1cc(S(=O)(=O)NCCc2ccccc2)ccc1-n1cnnn1	x	0	20	-1	3	3	x	x
C/C(=N\NC(=O)c1ccc(NS(=O)(=O)c2cccs2)cc1)c1ccccn1	64	86*	4	14	58*	12	-6	x
Cn1c(SCC(=O)NCCc2ccccc2)nnc1C1CCCCC1	-3	-2	48	7	9	6	x	x
O=C(c1cc(-c2cccnc2)nc2ccc(Br)cc12)N1CCN(c2ncccn2)CC1	4	-3	2	1	52*	-1	51*	101*
CCCCCOc1ccc(C2C(C(=O)c3ccc(C)o3)=C(O)C(=O)N2c2cc(C)on2)cc1 (stereo not given)	-2	-2	4	-8	19	-12	x	x
COc1ccc(-c2nc(-c3ccc(NC(=O)c4ccncc4)cc3)no2)cc1OC	30	x	16	-39	70*	41	82*	81*
COc1ccccc1NC(=O)/C=C\c1ccco1	-6	-7	-2	-4	-3	-11	x	x
